A number with no mark means an inactive call. Active and inactive are the calls of the source.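 How the source made its calls, unless noted: active means mean inhibition above 46.68%, the untreated control wells mean plus 3 SD; inactive means the rest.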
Key:
[1] = target: Nuclear receptor coactivator 3 (Homo sapiens) (UniProt Q9Y6Q9); assay: SRC3 coactivator transcriptional activity inhibitors, confirmation, cell-based, luminescence, quadruplicate (AID 588792;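 active means mean inhibition over 43.08%, the solvent-only control mean plus 3 SD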;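 further: 0% = DMSO treated cells and 100% = gossypol at 36 µM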); details: HEK293 GAL4-SRC3 luciferase reporter, at 3.6 µM, hits give high values
[2] = tested on: transactivating tegument protein VP16 (Human herpesvirus 1), Gal4-VP16 luciferase reporter; assay: VP16 transactivation inhibitors, counter-screen for SRC3 inhibitor project, cell-based, luminescence, high throughput (AID 588794; in the data active means inhibition above about 30%); details: mammalian cells, VP16-driven luciferase reporter luminescence; at 3.6 µM; hits give high values
[3] = target: Nuclear receptor coactivator 1 (Homo sapiens) (UniProt Q15788); assay: SRC1 coactivator transcriptional activity inhibitors, confirmation, cell-based, luminescence, quadruplicate (AID 588820); details: HEK293 GAL4-SRC1 luciferase reporter, at 3.6 µM, hits give high values;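 further: 0% = DMSO wells and 100% = gossypol 36 µM treated wells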
[4] = VP16 transactivation inhibitors, counter-screen for SRC1 inhibitor project, cell-based, luminescence, high throughput (AID 588824; in the data active means inhibition above about 25%); details: cell-based VP16 transactivation luciferase luminescence; at 3.6 µM; hits give high values

Chain of Nuclear receptor coactivator 3 (Homo sapiens) (Q9Y6Q9 whole entry, looked up, the tested form may be a part): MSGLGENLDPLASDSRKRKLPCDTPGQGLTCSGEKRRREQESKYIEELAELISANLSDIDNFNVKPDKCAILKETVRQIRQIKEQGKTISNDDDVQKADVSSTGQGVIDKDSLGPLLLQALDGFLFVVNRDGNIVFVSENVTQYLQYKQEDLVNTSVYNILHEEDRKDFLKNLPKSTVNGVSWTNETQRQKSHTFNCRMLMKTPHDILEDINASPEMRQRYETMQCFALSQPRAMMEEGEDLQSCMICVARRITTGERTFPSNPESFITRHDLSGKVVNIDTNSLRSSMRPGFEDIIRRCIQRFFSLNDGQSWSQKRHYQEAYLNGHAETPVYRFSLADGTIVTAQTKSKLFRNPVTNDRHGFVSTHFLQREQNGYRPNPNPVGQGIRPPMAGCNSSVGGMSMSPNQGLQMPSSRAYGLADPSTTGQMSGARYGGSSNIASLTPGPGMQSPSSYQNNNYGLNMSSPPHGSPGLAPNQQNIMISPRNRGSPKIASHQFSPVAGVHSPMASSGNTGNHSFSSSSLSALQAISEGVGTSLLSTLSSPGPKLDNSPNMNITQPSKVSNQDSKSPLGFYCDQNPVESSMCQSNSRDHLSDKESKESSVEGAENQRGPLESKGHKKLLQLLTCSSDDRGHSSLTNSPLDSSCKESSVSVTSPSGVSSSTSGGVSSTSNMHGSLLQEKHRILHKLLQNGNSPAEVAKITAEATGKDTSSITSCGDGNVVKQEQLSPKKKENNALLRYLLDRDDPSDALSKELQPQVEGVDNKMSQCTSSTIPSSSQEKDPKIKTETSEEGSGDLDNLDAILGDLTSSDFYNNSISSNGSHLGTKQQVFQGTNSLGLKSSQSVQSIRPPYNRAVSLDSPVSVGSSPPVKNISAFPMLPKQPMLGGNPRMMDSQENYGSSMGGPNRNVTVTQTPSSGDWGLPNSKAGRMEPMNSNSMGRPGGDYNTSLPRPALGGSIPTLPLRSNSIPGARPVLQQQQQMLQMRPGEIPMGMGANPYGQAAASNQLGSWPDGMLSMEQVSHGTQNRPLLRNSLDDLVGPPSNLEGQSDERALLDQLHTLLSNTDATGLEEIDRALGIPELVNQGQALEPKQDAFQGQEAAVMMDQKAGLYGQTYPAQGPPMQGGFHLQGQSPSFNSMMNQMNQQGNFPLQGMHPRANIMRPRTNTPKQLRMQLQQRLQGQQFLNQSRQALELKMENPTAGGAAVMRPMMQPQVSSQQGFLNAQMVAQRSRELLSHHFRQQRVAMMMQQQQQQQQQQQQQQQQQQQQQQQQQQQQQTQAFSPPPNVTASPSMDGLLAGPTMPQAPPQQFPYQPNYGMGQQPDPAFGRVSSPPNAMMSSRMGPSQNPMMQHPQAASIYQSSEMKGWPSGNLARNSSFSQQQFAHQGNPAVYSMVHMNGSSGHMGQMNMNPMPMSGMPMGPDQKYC
Chain of Nuclear receptor coactivator 1 (Homo sapiens) (Q15788 whole entry, looked up, the tested form may be a part): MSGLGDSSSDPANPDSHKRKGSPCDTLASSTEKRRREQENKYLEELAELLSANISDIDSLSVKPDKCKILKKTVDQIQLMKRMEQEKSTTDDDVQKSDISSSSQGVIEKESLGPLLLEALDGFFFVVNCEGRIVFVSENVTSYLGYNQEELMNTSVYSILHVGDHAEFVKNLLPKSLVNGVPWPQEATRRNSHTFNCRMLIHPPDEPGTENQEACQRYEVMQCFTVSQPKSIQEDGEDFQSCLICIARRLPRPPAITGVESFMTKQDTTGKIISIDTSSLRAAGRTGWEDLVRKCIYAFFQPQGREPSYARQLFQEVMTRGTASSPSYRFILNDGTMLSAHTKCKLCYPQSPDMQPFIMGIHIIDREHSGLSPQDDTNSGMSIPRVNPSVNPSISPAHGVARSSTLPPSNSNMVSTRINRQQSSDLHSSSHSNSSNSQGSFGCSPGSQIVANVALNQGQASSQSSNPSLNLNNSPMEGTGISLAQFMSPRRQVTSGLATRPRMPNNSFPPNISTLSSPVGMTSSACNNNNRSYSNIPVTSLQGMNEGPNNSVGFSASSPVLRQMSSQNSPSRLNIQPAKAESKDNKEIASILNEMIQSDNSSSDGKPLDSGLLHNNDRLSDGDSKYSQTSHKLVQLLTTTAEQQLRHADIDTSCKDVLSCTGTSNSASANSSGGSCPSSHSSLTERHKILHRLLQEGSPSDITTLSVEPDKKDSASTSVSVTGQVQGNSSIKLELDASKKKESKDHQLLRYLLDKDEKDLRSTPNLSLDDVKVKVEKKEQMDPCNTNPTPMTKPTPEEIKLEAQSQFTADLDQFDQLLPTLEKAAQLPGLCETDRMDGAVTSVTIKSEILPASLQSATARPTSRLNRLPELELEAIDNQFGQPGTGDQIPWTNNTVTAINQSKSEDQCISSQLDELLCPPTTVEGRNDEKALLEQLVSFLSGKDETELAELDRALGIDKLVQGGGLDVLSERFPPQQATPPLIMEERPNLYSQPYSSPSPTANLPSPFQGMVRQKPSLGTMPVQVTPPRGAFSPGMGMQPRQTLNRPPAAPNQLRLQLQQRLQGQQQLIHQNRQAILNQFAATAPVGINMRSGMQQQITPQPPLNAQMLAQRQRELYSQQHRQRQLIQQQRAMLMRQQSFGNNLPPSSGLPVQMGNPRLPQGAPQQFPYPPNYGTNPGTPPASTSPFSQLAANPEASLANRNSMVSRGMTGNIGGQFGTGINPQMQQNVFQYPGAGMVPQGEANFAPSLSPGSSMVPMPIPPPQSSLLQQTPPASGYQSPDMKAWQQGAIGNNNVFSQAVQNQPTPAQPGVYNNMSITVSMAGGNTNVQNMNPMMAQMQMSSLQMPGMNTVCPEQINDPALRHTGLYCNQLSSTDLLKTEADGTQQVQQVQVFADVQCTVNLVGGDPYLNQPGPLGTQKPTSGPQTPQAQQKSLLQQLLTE

| SMILES | inhibition [1] | inhibition [2] | inhibition [3] | inhibition [4] |
| --- | --- | --- | --- | --- |
| O=C(N/N=C/c1cc(O)ccc1Br)c1cccnc1 | 17.6% | 37.5% (active) | 19.8% | 39.3% (active) |
| COC1C(CO)OC(n2c3c(Cl)cccc3c3c4c(c5c6cccc(Cl)c6[nH]c5c32)C(=O)NC4=O)C(O)C1O (stereo not drawn) | 68.3% (active) | 49.2% (active) | 23.4% | 42.6% (active) |
| CCCCC(=O)NC(c1cccs1)c1cc(Cl)c2cccnc2c1O (stereo not drawn) | 44.5% (active) | 40.6% (active) | 27.5% | 49.9% (active) |
| O=C(CNS(=O)(=O)Cc1ccccc1)NNc1ccccc1 | 3.12% | 12.1% | 12.8% | 16.3% |
| O=C(C1CCC(CNS(=O)(=O)c2cccs2)CC1)N1CCN(c2ccc(Cl)cc2)CC1 (stereo not drawn) | 13.8% | 30.5% (active) | 14.9% | 34.6% (active) |
| Cc1ccc(C(=O)NCCn2cc(SCC(=O)Nc3nnc(C)s3)c3ccccc32)cc1 | 18.6% | 4.22% | -32.5% | -0.04% |
| CC(=O)NS(=O)(=O)c1ccc(NC(=O)/C=C/c2cn(-c3ccccc3)nc2-c2ccccc2)cc1 | -12.7% | 0.43% | 1.36% | -3.92% |
| CCOC(=O)c1c(C)c2c(=O)[nH]cnc2n1-c1ccccc1 | 51.5% (active) | 36.8% (active) | 59.9% (active) | 39.9% (active) |
| c1ccc(CNc2c3ccccc3nc3ccccc23)cc1 | 11.8% | 43.6% (active) | 0.54% | 54.9% (active) |
| CCCCC(=O)OCC(=O)C1(O)Cc2c(O)c3c(c(O)c2C(OC2CC(NC(=O)C(F)(F)F)C(O)C(C)O2)C1)C(=O)c1c(OC)cccc1C3=O (stereo not drawn) | 26% | 10.2% | 29.3% | 16.3% |
| COc1ccc(/C=C2\N=C(C(C)(C)C)OC2=O)c(OC)c1 | 9.73% | 19.2% | 10% | 3.16% |
| CN(C)C=Nc1c(C(=O)c2ccccc2)sc2nccc(N(C)C)c12 | 20.3% | 16.3% | 30.8% | 16.9% |
| COc1ccc(CNc2nn3c(-c4cccc(C(=O)N(C)C)c4)cnc3s2)cc1 | 50.3% (active) | 30.7% (active) | 51.7% (active) | 33.5% (active) |
| CC(=O)Nc1ccc(SCC(=O)c2cc(C)n(-c3ccccc3)c2C)cc1 | 30.3% | 19.6% | -4.5% | -6.91% |
| O=C(NC(=S)/C(=C1\CCCCCN1)[N+](=O)[O-])c1ccccc1 | 32.1% | 9.73% | -25.3% | -33% |
| O=[N+]([O-])c1cccc2c1ccc1ncccc12 | 33% | 11.7% | 36% | 15.9% |
| c1ccc(-c2noc(-c3ccc4ccccc4c3)n2)nc1 | 43.7% (active) | 19.2% | -79.6% | 23.7% |
| Cc1nc2c(-c3ccc(Cl)cc3)c(C)[nH]n2c(=O)c1Cc1ccccc1 | 24.1% | 29.3% | 24.5% | 22.1% |
| Cc1nc(N2CCC(C(N)=O)CC2)c2c(-c3cccs3)csc2n1 | 38% | 25.8% | 34.9% | 18.9% |
| CCCN(CCC)c1nc(-c2ccccn2)nc2ccccc12 | 80% (active) | 35.2% (active) | 30.2% | 29.9% (active) |
| Cc1nn(Cc2ccc(Cl)cc2)c(C)c1NC(=O)c1cc(-c2ccc3c(c2)OCO3)on1 | 15.2% | 50.3% (active) | 29.5% | 54.1% (active) |
| COC1C(OC(=O)/C=C/C=C/C=C/C=C/C(=O)O)CCC2(CO2)C1C1(C)OC1CC=C(C)C (stereo not drawn) (tested in a mixture with another compound) | 17.6% | 20.7% | 9.4% | 20.7% |
| CCN(CC)CCNC(=O)c1ccc2c(c1NCCO)C(=O)c1ccccc1C2=O | -15.3% | -1.86% | -19.2% | -8.97% |
| COc1ccc2c(c1OC)C(=O)N1c3ccccc3C(=O)N(c3ccccc3)C21 (stereo not drawn) | 17.1% | 8.85% | -5.64% | 2.1% |
| c1nc(NCc2ccc3c(c2)OCO3)c2cc(-c3ccoc3)ccc2n1 | 70.4% (active) | 51.5% (active) | 54.8% (active) | 45.4% (active) |
| COc1ccc(-n2c(=S)[nH]c3cc(C(=O)Nc4ccc(F)cc4)ccc3c2=O)c(OC)c1 | 19.7% | 40.8% (active) | 26.5% | 44.6% (active) |

| SMILES | inhibition [1] | inhibition [2] | inhibition [3] | inhibition [4] |
| --- | --- | --- | --- | --- |
| O=C(Nc1scc(-c2ccc(Br)cc2)c1C(=O)O)c1ccccc1F | 10.7% | 15.8% | -17.2% | 10.7% |
| Cc1ccc(NC(=O)C2CCN(c3ncnc4sc(C)c(C)c34)CC2)cc1S(=O)(=O)N(C)C | 10.3% | 12.1% | 17.6% | 1.39% |
| CN(Cc1ccccc1)c1ncnc(N)c1[N+](=O)[O-] | 41.4% | 34.3% (active) | 38.4% | 30% (active) |
| COc1cc(/C=N/NC(=Nc2ccc(C)cc2)c2nc3ccccc3s2)ccc1O | 35.6% | 9.45% | 11.4% | -38% |
| Cn1c(/C=C/c2ccc(Cl)cc2)c([N+](=O)[O-])c(=O)n(C)c1=O | 39.6% | 35.7% (active) | 36.3% | 28.6% (active) |
| CC(C)(C)c1cc(C(=O)N/N=C/c2ccc(O)cc2)n(-c2ccccc2)n1 | 34.9% | 14% | 20.3% | 13.7% |
| O=C(NC1CCCCCCC1)C1c2ccccc2C(=O)N1Cc1cccs1 (stereo not drawn) | 5.02% | 14.6% | 4.81% | 9.14% |
| COc1cccc(C(=O)Nc2nc(-c3ccc(S(=O)(=O)N4CCOCC4)cc3)cs2)c1 | 3.89% | 9.14% | -19.1% | -0.53% |
| O=C(NCc1cccs1)c1nc2c(nnn2Cc2ccccc2Cl)c(=O)[nH]1 | 84.2% (active) | 79.5% (active) | 58.5% (active) | 74.7% (active) |
| O=C(Nc1ccc(N2CCN(C(=O)c3ccc(Cl)cc3)CC2)cc1)c1ccc2c(c1)OCCO2 | 14.2% | 42% (active) | 1.25% | 42.5% (active) |
| CCn1ccnc1CN(C)Cc1cn[nH]c1-c1ccc(OC)c(F)c1 | 36.8% | 26.1% | 34.3% | 28% (active) |
| COc1cccc(-c2ccc3ncnc(NCc4cccnc4)c3c2)c1 | 45.5% (active) | 31.6% (active) | 24.8% | 36.2% (active) |
| COc1ccc(-c2csc3ncnc(NCCCO)c23)cc1 | 66.3% (active) | 46.3% (active) | 50.2% (active) | 49.8% (active) |
| CCN(CC)CCNc1ccc(C)c2sc3ccc(O)cc3c(=O)c12 | 41.5% | 34.1% (active) | 50% (active) | 31.8% (active) |
| Cc1cc(/C=C2\Cc3ccccc3C2=O)c(C)n1-c1ccccc1 | 53.5% (active) | 18.6% | 20.5% | -2.62% |
| COc1ccc2[nH]c3c(c2c1)CCNC3=O | 53.2% (active) | 42.7% (active) | 62.3% (active) | 33.7% (active) |
| COc1ccccc1N(C(=O)CCl)c1cn(C(C)=O)c2ccccc12 | 52.2% (active) | 27% | 27.2% | 18.7% |
| COc1cc2c(cc1OC)C(C)N(C(=O)c1cccc([N+](=O)[O-])c1)CC2 (stereo not drawn) | 34% | 23.4% | 17.3% | 22.3% |
| N=c1c2c(-c3ccccc3)c(-c3ccccc3)n(Cc3ccco3)c2ncn1CCCO | 26.8% | 52.6% (active) | 36.9% | 51.3% (active) |
| Clc1cncc(Cl)c1N/N=C/c1ccncc1 | 24.8% | 26.7% | 40.4% | 27.4% (active) |
| CCN(CC)S(=O)(=O)c1ccc(/C=C/C(=O)Nc2ccc(Br)cc2F)cc1 | 21.2% | 40.3% (active) | 16% | 41.9% (active) |
| Cc1cc(=O)[nH]c(Nc2cccc(C(F)(F)F)c2)n1 | 38.8% | 34.2% (active) | 49.4% (active) | 27% (active) |
| COc1cc2cncc(Cc3ccc(Cl)cc3)c2cc1OC | 42.2% | 40.7% (active) | 56.2% (active) | 39.4% (active) |
| CCOC(=O)CC(=O)CSc1nccc(-c2cccnc2)n1 | 37.5% | 15.3% | 16.4% | 10.1% |
| O=C(NCc1ccco1)c1ccc2c(c1)N(Cc1ccccc1)CCS2 | 4.13% | 6.64% | 3.44% | 1.86% |
| COc1ccc(Nc2ncnc3ccc(Br)cc23)cc1OC | 61.3% (active) | 40.6% (active) | 50.7% (active) | 42.2% (active) |

From PubChem BioAssay
